PubChem BioAssay (NCATS)
Several values for one entry are separate records, joined by “and”; a condition that tells them apart may be missing. Equal values may be shown once. Results filed as inconclusive are left out. Activity calls are given as the source filed them. Calls follow the shape of the full dose curve.

Each compound was assayed against Bile acid receptor (Homo sapiens) (UniProt Q96RI1) (assay: qHTS assay for small molecule agonists of farnesoid X receptor signaling (AID 588527;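 also: series mostly up to about 77 µM; 0% = vehicle basal and 100% = reference agonist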)). Conditions: HEK293T FXR-UAS-bla, beta-lactamase ratio, 16 h; active compounds read high.
Chain of Bile acid receptor (Homo sapiens) (Q96RI1 whole entry, looked up): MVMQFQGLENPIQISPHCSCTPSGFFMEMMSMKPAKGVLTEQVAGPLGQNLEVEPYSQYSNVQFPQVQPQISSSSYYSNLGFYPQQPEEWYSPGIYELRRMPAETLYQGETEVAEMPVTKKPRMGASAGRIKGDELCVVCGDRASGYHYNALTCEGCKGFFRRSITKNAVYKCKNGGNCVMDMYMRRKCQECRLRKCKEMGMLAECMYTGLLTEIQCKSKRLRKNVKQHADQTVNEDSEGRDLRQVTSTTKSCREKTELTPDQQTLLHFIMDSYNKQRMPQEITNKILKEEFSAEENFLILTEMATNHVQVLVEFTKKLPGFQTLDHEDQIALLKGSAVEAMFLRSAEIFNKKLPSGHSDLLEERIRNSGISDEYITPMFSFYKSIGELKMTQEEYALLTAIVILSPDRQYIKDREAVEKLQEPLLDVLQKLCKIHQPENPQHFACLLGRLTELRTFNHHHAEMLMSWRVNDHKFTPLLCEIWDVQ
Source text: NIH Chemical Genomics Center [NCGC] U.S. Environmental Protection Agency [EPA] National Institutes of Environmental Health Sciences [NIEHS] National Toxicology Program [NTP] NCGC Assay Overview The farnesoid-X-receptor (FXR), a nuclear hormone receptor is highly expressed in liver, intestine, kidney and adrenal cortex. Natural ligands of FXR are the bile acids (Cholic acid, Chenodeoxy cholic acid etc). It is an important regulator of diverse metabolic pathways, including the bile acid homeostasis, lipid and glucose metabolisms. FXR regulates the expression of target genes by binding either as a monomer or as a heterodimer with RXR (retinoid X receptor). As FXR regulates a large number of target genes involved in bile acid, lipoprotein and glucose metabolisms, it is a potential pharmacological target for bile acid and lipid disorders. Thus screening environmental chemicals on FXR signaling can be used for the studies focused on metabolic syndrome, hepatic and intestinal toxicity etc.
NCGC Assay Protocol Summary Using a beta-lactamase reporter-gene under control of Farnesoid X receptor (FXR) response element, a cell-based assay [GeneBLAzer FXR-UAS-bla assay developed by Invitrogen] was used to measure FXR ligands signaling. GeneBLAzer FXR-UAS-bla HEK293T cells were used with assay medium containing 10% dialyzed FBS. The assay was performed in clear bottom black Greiner 1536-well plates. Chenodeoxycholic acid and Guggulsterone were used in the screen as agonist and antagonist positive controls respectively. Library compounds were measured for their ability to stimulate the reporter gene activity. Compounds were screened in a titration series in 1536-well format. […] Data was normalized relative to Chenodeoxycholic acid control (100 uM, 100%), and DMSO only wells (basal, 0%). Concentration-response titration points for each compound were fitted to the Hill equation yielding concentrations of half-maximal stimulation (EC50) and maximal response (efficacy) values. qHTS protocol for FXR beta-lactamase assay in agonist mode [Step] [Parameter] [Value] [Description] 1. Reagent; 6 uL; 5000 cells/well 2. Incubation; 37 C for 5-7 hrs 3. Compounds; 23 nL; 0.59 nM to 92 uM 4. Controls (Chenodeoxycholic acid); 23 nL, - One column with dose response, start 200 uM, 1:2 dilutions in duplicates - Final concentrations of 100 uM and 60 uM in two columns 5. Incubation; 37 C for 16 hrs 6. Detection reagent; 1 uL of CCF4-dye 7. Incubation; RT for 2 hrs 8. Detection; Fluorescence; Envision plate reader
For `O=C(Cl)/C=C/C(=O)Cl`, the activation was 1.15% (inactive).
`O[C@@H]([C@H](O)[C@@H](O)CBr)[C@@H](O)CBr` was tested, and the activation was -2.21% (inactive).
With `ClC(Cl)=C(c1ccc(Cl)cc1)c1ccc(Cl)cc1` the activation was -9.46% (inactive).
In the case of `Brc1ccc(Oc2cc(Br)c(Br)cc2Br)c(Br)c1`, the activation is reported as 0.173% (inactive) and 5.65% (inactive).
For `C=CC1CC=CCC1` (stereo not given), the activation was 1.2% (inactive) and -0.94% (inactive).
In the case of `Clc1ccc(-c2nc3sccn3c2/C=N/OCc2ccc(Cl)c(Cl)c2)cc1`, the activation is reported as 14.7% (inactive).
`CC(C)(OO)c1ccccc1` was tested, and the activation was -0.414% (inactive) and -0.341% (inactive).
`COP(=S)(OC)Oc1ccc([N+](=O)[O-])cc1` was tested, and the activation was 0.0258% (inactive) and 2.38% (inactive).
For `COC(=O)NC(=S)Nc1ccccc1NC(=S)NC(=O)OC`, the activation was 1.1% (inactive) and -0.86% (inactive).
For `Clc1ccc2ccccc2c1`, the activation was -2.62% (inactive).
With `O=C(Cl)C(Cl)(Cl)Cl` the activation was -1.96% (inactive).
`Cc1ccc2ccccc2c1` was tested, and the activation was -0.561% (inactive).
For `C=CCc1ccc(OC)c(OC)c1`, the activation was 0.141% (inactive).
In the case of `CC(C)OC(=O)Nc1cccc(Cl)c1`, the activation is reported as 2.06% (inactive).
With `CCCCCCCC(=O)Cl` the activation was 0.289% (inactive).
For `CC(Cl)Cl`, the activation was -0.0258% (inactive).
For `C[N+](C)(C)Cc1ccccc1`, the activation was -0.315% (inactive) and 0.14% (inactive).
For `C[C@H]1O[C@@H](O[C@H]2[C@@H](O)C[C@H](O[C@H]3[C@@H](O)C[C@H](O[C@H]4CC[C@@]5(C)[C@H](CC[C@@H]6[C@@H]5C[C@@H](O)[C@]5(C)[C@@H](C7=CC(=O)OC7)CC[C@]65O)C4)O[C@@H]3C)O[C@@H]2C)C[C@H](O)[C@@H]1O`, the activation was -4.19% (inactive).
For `CC(C)(c1ccccc1)c1ccc(O)cc1`, the activation was 1.02% (inactive) and 4.37% (inactive).
With `C=CCOC(C)=O` the activation was -1.61% (inactive).
`Cc1cccc(C#N)c1` was tested, and the activation was -2.16% (inactive).
With `CNC(=O)O/N=C/C(C)(C)SC` the activation was 1.35% (inactive) and 5.69% (inactive) and 1.03% (inactive).
In the case of `C#CCOS(=O)OC1CCCCC1Oc1ccc(C(C)(C)C)cc1` (stereo not given), the activation is reported as 6.98% (inactive).
With `Nc1ccccc1Cl` the activation was -1.66% (inactive).
With `C[C@H](CCC(=O)O)[C@H]1CC[C@H]2[C@@H]3[C@H](O)C[C@@H]4C[C@H](O)CC[C@]4(C)[C@H]3C[C@H](O)[C@]12C` the activation was 1.14% (inactive).
`C1CCC2CCCCC2C1` (stereo not given) was tested, and the activation was -3.01% (inactive).
With `C=C(C)C#N` the activation was 0.805% (inactive) and -0.908% (inactive).
For `OCC1CO1` (stereo not given), the activation was -2.37% (inactive) and -0.462% (inactive).
With `CN(CCOc1ccc(C[C@H](Nc2ccccc2C(=O)c2ccccc2)C(=O)O)cc1)c1ccccn1` the activation was -7.09% (inactive).
For `O=NN(c1ccccc1)c1ccccc1`, the activation was -0.746% (inactive) and 1.47% (inactive).
For `C=CC(=O)OCC`, the activation was -1.2% (inactive).
`NC(=S)Nc1ccccc1` was tested, and the activation was -3.05% (inactive) and -3.49% (inactive).
`Oc1ccc(Cl)cc1Cl` was tested, and the activation was -2.46% (inactive) and -2.63% (inactive).
`COc1cc(CNC(=O)CCCC/C=C/C(C)C)ccc1O` was tested, and the activation was -2.84% (inactive) and 4.77% (inactive).
For `O=S(=O)(O)c1ccccc1`, the activation was 0.473% (inactive).
With `OC[C@H]1O[C@@](CO)(O[C@H]2O[C@H](CO)[C@@H](O)[C@H](O)[C@H]2O)[C@@H](O)[C@@H]1O` the activation was -1.48% (inactive).
For `CCOc1ccc(N)cc1`, the activation was -2.12% (inactive).
`c1ccc2ccccc2c1` was tested, and the activation was 2.2% (inactive) and 1.82% (inactive).
For `CC1=CCC(C(C)(C)O)CC1` (stereo not given), the activation was -1.09% (inactive).
With `CC(C)(C)OOC(C)(C)C` the activation was -0.0913% (inactive).
